Data: the supplement of paper PMC13380429

System: Vero E6 infected with SARS-CoV-2
Test: inhibition of SARS-CoV-2 cytopathic effect; higher = more antiviral protection, active = above 15
Conditions: 48 h

Measured: inhibition of SARS-CoV-2 cytopathic effect

Cc1c(-c2ccnn2C)cc(C(=O)NCc2ccc(S(C)(=O)=O)cn2)c(=O)n1-c1cccc(C(F)(F)F)c1
inactive: 1 nM -2.24% | 8.33 nM -0.81% | 100 nM -0.79% | 833.33 nM -2.96% | 10000 nM -0.81%

CN1CCN(c2cc(-c3ccccc3)nc(N)n2)CC1
inactive: 1 nM 2.02% | 8.33 nM 3.76% | 100 nM 2.45% | 833.33 nM 4.99% | 10000 nM 2.49%

CC(=O)SCCC(=O)N1[C@H](C)CCC[C@@H]1C(=O)O [methiopril]
inactive: 1 nM -1.78% | 8.33 nM -1.6% | 100 nM 3.1% | 833.33 nM 0.4% | 10000 nM 1.04%

CC1(C)S[C@@H]2[C@H](NC(=O)[C@H](NC(=O)N3CCN(S(C)(=O)=O)C3=O)c3ccccc3)C(=O)N2[C@H]1C(=O)O [mezlocillin]
inactive: 1 nM -0.34% | 8.33 nM 0.68% | 100 nM -1.11% | 833.33 nM -0.82% | 10000 nM 0.79%

OC1=c2ccccc2=C(NC2CCCCC2)/C1=C\c1ccccc1
active: 10000 nM 45.5%
inactive: 1 nM 0.53% | 8.33 nM 0.22% | 100 nM 0.42% | 833.33 nM 13.8%

CC[N+](CC)(CCNC(=O)C(=O)NCC[N+](CC)(CC)Cc1ccccc1Cl)Cc1ccccc1Cl [ambenonium]
inactive: 1 nM 0.39% | 8.33 nM -2.16% | 100 nM -1.45% | 833.33 nM 0.75% | 10000 nM 0.34%

C[C@@H]1O[C@@H](O[C@@H]2[C@@H](O)[C@H](OCCc3ccc(O)c(O)c3)O[C@H](CO)[C@H]2OC(=O)/C=C/c2ccc(O)c(O)c2)[C@H](O)[C@H](O)[C@H]1O [verbascoside]
inactive: 1 nM -0.06% | 8.33 nM -0.95% | 100 nM 0.7% | 833.33 nM -1.19% | 10000 nM -1.48%
